Screens deposited in PubChem by National Center for Advancing Translational Sciences (NCATS).
Sampled rows, rich in hits. Any-hit rate of the full collection: about 11%.
PLK1 PBD block: blocks phosphopeptide binding to human PLK1 polo-box domain; Plk1 PBD binding of FITC phosphopeptide, fluorescence polarization; Potency, µM, inactives show max response, negative = inhibition, actives largely listed as inhibitors; 360,000 compounds, 2.8% hits; AID 720504; note: series mostly up to about 57 µM; % is set by controls: 0 for no effect and ±100 for the full control effect; nearly all actives have a fitted effect of over 65% in size
Target sequence (P53350 whole entry, looked up, the tested form may be a part): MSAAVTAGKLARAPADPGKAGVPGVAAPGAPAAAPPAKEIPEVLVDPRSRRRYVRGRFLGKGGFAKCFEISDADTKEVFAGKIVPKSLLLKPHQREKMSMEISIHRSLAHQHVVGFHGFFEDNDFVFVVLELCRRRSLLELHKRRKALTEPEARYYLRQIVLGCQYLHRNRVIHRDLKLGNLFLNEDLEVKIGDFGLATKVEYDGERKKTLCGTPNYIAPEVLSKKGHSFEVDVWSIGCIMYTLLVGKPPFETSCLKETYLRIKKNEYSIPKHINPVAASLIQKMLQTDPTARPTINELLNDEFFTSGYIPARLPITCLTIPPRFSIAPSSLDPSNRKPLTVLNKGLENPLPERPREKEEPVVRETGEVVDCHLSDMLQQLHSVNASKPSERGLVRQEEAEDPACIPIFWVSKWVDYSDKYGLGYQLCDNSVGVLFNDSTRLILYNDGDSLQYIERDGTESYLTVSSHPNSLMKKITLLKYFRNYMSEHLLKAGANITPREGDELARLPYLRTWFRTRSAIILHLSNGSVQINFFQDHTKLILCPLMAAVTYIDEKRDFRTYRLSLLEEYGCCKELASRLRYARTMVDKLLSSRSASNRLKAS
HP1b chromo inh: inhibitors of HP1-beta chromodomain binding to methylated histone tails; 390,000 compounds, 0.56% hits; Potency, µM (top dose mostly 114 µM), for inactives: top-dose activity change, negative = inhibition, usual class: inhibitors; AID 540317; AlphaScreen HP1-beta / biotin-H3K9me3 peptide binding; P83916; note: nearly all actives have a fitted effect of over 70% in size
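Compound inhibition of the preformed complex between 50 nM HP1-beta and 50 nM biotinylated H3K9me3 peptide was read by AlphaScreen. Buffer was PBS pH 7.4 with 0.01% Tween-20. Incubations ran 30 min at room temperature, with 10 ug/mL donor/acceptor beads.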
VDR inhibitor: vitamin D3 receptor (human) inhibition. P11473. VDR-SRC2-3 peptide fluorescence polarization, 2 h. Potency, µM, for inactives: max response, negative = inhibition, actives largely listed as inhibitors. 400,000 compounds, 0.93% hits; note: % is set by controls: 0 for no effect and ±100 for the full control effect
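Fluorescence polarization assay of small-molecule disruption of VDR binding to coregulator peptide SRC2-3. Compounds and controls pin-transferred, then read after 2 h incubation at ambient room temperature.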
BAZ2B inh: blocks human BAZ2B | Q9UIF8 | AlphaScreen BAZ2B-H3K14Ac peptide displacement | Potency, µM (titrated, usually from 114 µM), without a hit: at the highest dose activity change, negative = inhibition, most hits filed as inhibitors | 360,000 compounds, 4.4% hits | AID 504333; note: % is set by controls: 0 for no effect and ±100 for the full control effect; nearly all actives have a fitted effect of over 60% in size
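Complex of BAZ2B and biotin-H3K14Ac (50 nM apiece) forms over 30 min at RT, then faces library compounds up to 110 uM for another 30 min; AlphaScreen beads added, 20 min dark incubation, luminescence read.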
JMJD2A Tudor: blocks the human JMJD2A Tudor domain | O75164 | AlphaScreen JMJD2A-Tudor / H3K4me3 peptide binding | Potency, µM (highest dose often 114 µM), without a hit: at the highest dose activity change, negative = inhibition, actives largely listed as inhibitors | 390,000 compounds, 4.4% hits; note: % is set by controls: 0 for no effect and ±100 for the full control effect; nearly all actives have a fitted effect of over 50% in size
G9a inh: blocks human histone lysine methyltransferase G9a; Q96KQ7; Potency, µM (highest dose often 102 µM), for the others: top-dose activity, negative = inhibition, most hits filed as inhibitors; G9a H3K9 monomethylation, AlphaScreen, 2 h; 350,000 compounds, 8.8% hits; note: % is set by controls: 0 for no effect and ±100 for the full control effect; nearly all actives have a fitted effect of over 75% in size
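Readings reflect AlphaScreen signal from monomethyl-H3K9 antibody detection. HMT at 20 nM; substrate b-H3K9 500 nM; cofactor SAM 20 uM; 2 h RT reaction; compounds tested as titrations in qHTS with 15 min preincubation.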
Active calls of the source: *; ? = inconclusive; . = not tested or not shown; [ ] = remark or other dose. Calls come from the whole dose curve; as a rule, active = well fitted curve in the direction sought with a large enough effect; inconclusive = small, poorly fitted or top-dose-only effect, or another doubt; inactive = no such curve, though single readings can be large; an effect the other way counts as inactive or inconclusive. Potency is the fitted concentration of half-maximal effect.

SMILES	PLK1 PBD block	HP1b chromo inh	VDR inhibitor	BAZ2B inh	JMJD2A Tudor	G9a inh
C[C@@H]1C(=O)O[C@H]2[C@H](O)[C@@]34[C@H]5CC(C(C)(C)C)[C@]36[C@H](OC(=O)[C@H]6O)O[C@]4(C(=O)O5)[C@@]12O (some centres not stated)	.	.	5.2%	.	.	.
COc1cc(/C=C2\C(=N)N3N=C(N4CCOCC4)SC3=NC2=O)ccc1OC(=O)c1ccccc1	26.7µM*	-15.1%	?	50.1µM*	?	20µM*
C/C(CC(=O)NC(C)(C)C)=N\NC(=O)c1ccccc1N	23.8µM*	4.2%	-17.1%	-20.3%	39.8µM*	?
CC(C)(C)N(Cc1ccccc1)C(=O)COC(=O)C1=NN(c2ccccc2)C(=O)CC1	-0.3%	8.5%	-1.0%	6.2%	-17.2%	-42.4%
CC(=O)Nc1sc2c(c1CN1CCN(c3ccc(F)cc3)CC1)CCCC2	1.3%	-36.0%	2.8%	50.1µM*	?	44.7µM*
COc1ccc(C(c2c(C)[nH]n(C(N)=S)c2=O)C(C#N)C#N)cc1 (configuration not stated)	21.2µM*	24.3%	28.2µM*	4.9%	-7.2%	?
Cc1nn(-c2ccccc2)c(OC(=O)c2ccccc2Br)c1S(=O)(=O)c1ccccc1	.	15.4%	7.5%	?	-29.8%	-42.5%[59 µM]
COCCn1c(SCc2cc(=O)n3ccsc3n2)nnc1-c1ccncc1	23.8µM*	5.8%	6.2%	-16.4%	39.8µM*	1.9%[59 µM]
CCOc1cc(C(=S)N2CCOCC2)ccc1OS(=O)(=O)c1ccc(C)cc1	?	-16.7%	-7.1%	-30.8%	-27.6%	35.5µM*
CC(C)CC1CC(C)(c2csc(NNC(=O)c3ccccc3)n2)OC1=O (configuration not stated)	-6.6%	28.8%	?	0.1%	-9.7%	44.7µM*
COc1cc(-c2nc(-c3ccc4c(c3)-c3ccccc3S4(=O)=O)c(-c3ccccc3)[nH]2)cc(OC)c1OC	-4.0%	18.1%	22.9%	-2.5%	-28.1%	44.7µM*
Cc1cc(C)cc(Nc2nc3ccccc3n3cnnc23)c1	.	29.1%	21.7%	1.2%	0.7%	7.9%[59 µM]
COc1ccc(C(=O)c2cc3ccc(O)cc3oc2=O)cc1	-8.7%	14.2%	7.4%	1.3%	-15.3%	-1.0%
CCOC(=O)N(C)OC(=O)Nc1ccc(Cl)c(Cl)c1	2.12µM*	?	-89.8%	.	-15.5%	?
Cc1cc(C)cc(NC(=O)CSc2nc(-c3cccc(Cl)c3)nc3c2Cc2c(CO)cnc(C)c2O3)c1	.	48.9%	-4.0%	50.1µM*	7.7%	1.2%[59 µM]
COc1ccc(NC(=O)c2c(NCc3cccs3)sc3c2CCCC3)cc1	.	-3.9%	-5.0%	-36.0%	?	14.1µM*
CCOC(=O)/C(C#N)=C1\CC2CCC1(C)C2(C)C (configuration not stated)	5.97µM*	?	79.4µM*	0.4%	-5.1%	3.16µM*
Cc1ccc(C(=O)N/C(=C/c2ccc(N(C)C)cc2)C(=O)NCC2CCCO2)cc1 (configuration not stated)	-7.2%	1.1%	-13.3%	-4.0%	-29.8%	28.2µM*
COc1ccccc1/C=C(\C#N)c1nc(-c2cc3ccccc3oc2=O)cs1	.	47.9%	-7.9%	-0.9%	-10.5%	2.5%[59 µM]
Clc1ccc(-c2c[n+]3c(n2-c2ccccc2)SCC3)cc1	-2.1%	31.4%	-12.8%	-9.0%	-5.6%	56.2µM*
C/C(=C\c1ccccc1)CN1CCC(C(=O)N2CCCCC2)CC1	-6.6%	?	5.2%	?	7.94µM*	?
COc1ccc(-c2nnc(NC(=O)c3ccccc3[N+](=O)[O-])s2)c(OC)c1	-6.9%	20.5%	5.9%	-5.5%	-6.3%	-4.6%
COc1ccccc1N1CCN(S(=O)(=O)c2c(C)sc3ncn(CC(=O)Nc4ccc(C)cc4Br)c(=O)c23)CC1	.	26.0%	-0.6%	3.4%	-6.8%	-0.8%[59 µM]
O=C(OCC(=O)N1CCN(c2ccccc2)CC1)c1cccc([N+](=O)[O-])c1	-6.6%	26.5%	-4.2%	-3.7%	-17.9%	?
Cc1ccc(N=c2sc(C)c(C)n2C)cc1	-7.7%	-7.4%	-7.6%	?	?	44.7µM*
SMILES	PLK1 PBD block	HP1b chromo inh	VDR inhibitor	BAZ2B inh	JMJD2A Tudor	G9a inh
O=C(NCCc1ccc(Cl)cc1)c1cccn1-c1nnc(N2CCCC2)s1	.	25.5%	9.5%	-23.0%	-17.5%	-4.3%[59 µM]
CCOC(=O)c1ccc(N2N=C(C)/C(=C/C=C/c3ccco3)C2=O)cc1	-7.5%	?	-14.9%	6.31µM*	?	?
CC[C@H](C)[C@H](NC(=O)[C@@H]1CCCN1C(=O)[C@H](Cc1cnc[nH]1)NC(=O)[C@@H](NC(=O)[C@H](Cc1ccc(O)cc1)NC(=O)[C@@H](NC(=O)[C@H](CCCN=C(N)N)NC(=O)CNC)C(C)C)[C@@H](C)CC)C(=O)O	.	.	-2.1%	.	.	.
CCCN1C(=O)c2cc(C(=O)Nc3ccc(OC)cc3OC)ccc2C1Nc1ccc(OC)cc1OC (configuration not stated)	-8.1%	-20.3%	-4.2%	?	28.2µM*	22.4µM*
O=S(=O)(CCc1ccncc1)c1ccc(Cl)cc1	-2.6%	7.4%	-6.1%	?	-20.9%	35.5µM*
CCN1C(=O)/C(=C\c2nc3ccccc3c(=O)n2CC)c2ccccc21	-17.5%	?	-15.4%	44.7µM*	15.8µM*	63.1µM*
O=C(Oc1ccc(C(=S)N2CCOCC2)cc1)c1cccc([N+](=O)[O-])c1	?	-22.1%	?	-28.7%	-8.8%	22.4µM*
O=C(NN=Cc1ccc(O)c(O)c1)c1ccccc1	5.1%	.	.	.	.	.
Cc1nn(-c2ccccc2)c(OC(=O)c2cccs2)c1S(=O)(=O)c1ccc([N+](=O)[O-])cc1	-11.0%	12.7%	-9.1%	79.4µM*	?	?
COc1ccccc1OCCCOc1c(C)cc(C)cc1Br	-1.6%	177.2%	-0.9%	151.4%	87.3%	103.0%[59 µM]
CSc1nnc(SCC(=O)NC(=O)c2ccccc2)s1	-1.0%	26.5%	-2.1%	2.2%	-2.8%	44.7µM*
O=C(CCCc1nc2ccccc2s1)NCc1ccccc1	-12.6%	28.5%	3.1%	-5.7%	-8.1%	16.2%[59 µM]
COc1ccc(S(=O)(=O)NC(=O)C2(C)CCN2C(=O)C2(c3ccccc3)CC2)cc1 (configuration not stated)	-2.8%	.	.	.	.	.
Cc1ccc(NC(=O)C2CCN(C(=O)[C@@H]3Cc4ccccc4CN3)CC2)cc1	-13.9%	45.0%	8.6%	-11.0%	-8.2%	56.2µM*
O=S1(=O)N=C(Oc2ccccc2-c2ccccc2)c2ccccc21	.	.	.	.	-17.0%	.
Cc1nc(C)c(C(=O)O)c(-c2ccsc2)c1C(=O)O	-3.5%	10.1%	-12.8%	-5.0%	-15.2%	50.1µM*
Cc1cccc(NC(=O)CCn2cnnn2)c1C	.	11.7%	4.2%	-13.2%	-13.8%	11.1%[59 µM]
COc1ccccc1C(CCN(Cc1ccccc1)C(C)=O)c1ccco1 (configuration not stated)	-16.6%	25.2%	-15.5%	?	-22.3%	20.7%[12.7 µM]
O=C(CN1CCCCC1)N1CCc2ccccc21	-1.0%	21.7%	0.0%	6.2%	-17.4%	11.6%
CCC(C)C(NC(=O)c1ccccc1NC(=O)c1ccccc1)C(=O)O (configuration not stated)	26.7µM*	0.5%	?	-12.0%	-6.6%[11.4 µM]	-18.7%
